CBX7 inh: blocks human CBX7 binding to H3K27me3 peptide. O95931. AlphaScreen His6-CBX7 / biotin-H3K27me3 peptide binding; stronger effect = lower value. normalised signal (fraction of DMSO) (concentration not given with the values). 66,000 tested, 1.1% active; in the data active = normalised signal below about 0.5
Target sequence (O95931 whole entry, looked up): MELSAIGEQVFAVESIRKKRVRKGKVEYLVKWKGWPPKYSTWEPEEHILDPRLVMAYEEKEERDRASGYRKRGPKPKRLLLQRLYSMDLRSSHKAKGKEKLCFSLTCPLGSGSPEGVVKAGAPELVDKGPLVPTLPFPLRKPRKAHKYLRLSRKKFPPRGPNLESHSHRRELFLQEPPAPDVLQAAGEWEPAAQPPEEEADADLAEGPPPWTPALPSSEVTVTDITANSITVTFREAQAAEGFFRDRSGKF
* marks the source's active call; other numbers are inactive results; ! = repeats disagree. This is one part of a sample in which hits are shown more often than they occur.

SMILES	CBX7 inh
CCOc1ccc(N(CC)S(=O)(=O)c2ccc3c(c2)CCN3C(=O)C2CC2)cc1	1.13
COc1ccccc1CNC(=O)c1nn(-c2ccccc2OC)c(=O)c2ccccc12	0.941
COc1ccccc1Nc1ncc(C(=O)N2CCN(c3ccccc3F)CC2)c2ccccc12	1.29
O=C(Nc1nc(-c2ccccn2)cs1)c1cccc(Oc2ccccc2)c1	0.039*
COc1ccc(-c2cc3ccccc3n2CC(O)CN2CCCCCC2)cc1 (stereo not given)	1.15
COc1ccc2[nH]c(C)c(CCNC(=O)Cn3nc(C(F)(F)F)cc3C)c2c1	0.79
Cc1ccc(OCCCn2cnc3cc(C)c(C)cc32)cc1	0.964
Cc1ccccc1-c1nc(CS(=O)(=O)CC(=O)N2CCC(Cc3ccccc3)CC2)c(C)o1	0.489*
COc1ccccc1N1C(=O)c2ccc(C(=O)Nc3cccc(O)c3)cc2C1=O	0.916
Cc1[nH]c2ccc(OCc3ccccc3)cc2c1CCNC(=O)c1cccc(Br)c1	0.65
O=c1[nH]c2ccc(NCc3ccc(F)cc3)cc2[nH]1	0.915
Cc1ccc(C2NC(C(=O)O)Cc3c2[nH]c2ccccc32)cc1 (stereo not given)	1.04
COc1ccc(CNC(=O)CCNC(=O)Cn2ccc3ccccc3c2=O)cc1	1.03
CCOC(=O)c1ccccc1NC(=O)c1sc2ncn(CC(=O)N3CCOCC3)c(=O)c2c1C	0.978
Cc1nc2ccc(S(=O)(=O)NC(C(=O)Nc3ccc(C)c(C)c3)C(C)C)cc2s1 (stereo not given)	0.961
CCc1cc(-c2[nH]ncc2-c2ccc3c(c2)OCCO3)c(O)cc1O	0.686
CC(NC(=O)CCn1nc(-c2ccc(Cl)cc2)c2ccccc2c1=O)c1ccccc1 (stereo not given)	1.03
Cc1ccc(-c2nc(CS(=O)(=O)CC(=O)NCCCN3CC(C)CC(C)C3)c(C)o2)cc1 (stereo not given)	0.993
O=C(CSc1n[nH]c(-c2ccncc2)n1)c1ccc(Br)cc1	0.232*
COc1ccc(NC(=O)C2CCN(S(=O)(=O)c3cnc[nH]3)CC2)cc1	1.06
Cc1ccc(C)c(NC2c3ccccc3C(=O)N2c2ccccc2C)c1 (stereo not given)	0.959
COc1ccc(CNc2nc(SCC(=O)Nc3cc(C)[nH]n3)nc3ccccc23)cc1	0.373*
CCCCCOc1ccc(NC(=O)c2cccc(C(=O)OC)n2)cc1	0.997
Cc1ccc(-c2nc3ccccn3c2Nc2ccc3c(c2)OCO3)cc1	0.35*
CCC1Oc2ccc(C)cc2N(CC(=O)NCCCOC)C1=O (stereo not given)	0.993
SMILES	CBX7 inh
Cc1ccc(C)c(N(C)C(=O)Cn2nc(Cc3cccnc3)c3ccccc3c2=O)c1	0.972
Cc1ccc(NC(=O)CN(C)S(=O)(=O)c2cccc3cccnc23)cc1Cl	0.969
c1ccc(C(c2ccccc2)N2CCN(CCCc3c[nH]c4ccccc34)CC2)cc1	0.501
CCCCN(C)S(=O)(=O)c1ccc(C(=O)Nc2nnc(COC)o2)cc1	0.0893*
COCCn1cnc2sc(C(=O)Nc3ccc(C(F)(F)F)cc3)c(C)c2c1=O	1.09
Cc1ccc2nc(Nc3ccc(Br)cc3)nc(-c3ccccc3)c2c1	1.87
CCCn1cnc2cc(NCc3ccccn3)ccc21	0.349*
CCOC(=O)N1CCN(c2c(NCCC(C)C)c(=O)c2=O)CC1	1.07
Cc1nc(Nc2cc(C)on2)c2c(C)c(C)sc2n1	0.852
COc1cc(OC)c(NC2c3ccccc3C(=O)N2Cc2ccccc2)cc1Cl (stereo not given)	0.703
COc1ccc(-c2nc(-c3nonc3N)no2)cc1OC	1.03
CCCCCCCNC(=O)COc1ccc2c(c1)C(=O)CC(C)(C)O2	1.04
CC(=O)N1CCc2cc(S(=O)(=O)NC(CC(C)C)C(=O)Nc3ccc(F)c(F)c3)ccc21 (stereo not given)	0.894
COc1ccccc1NC(=O)CSc1nccn1-c1ccc(Cl)cc1	0.509
COc1cc(OC)cc(-c2nc3nc(C)c(CCC(=O)Nc4ccc(F)cc4)c(C)n3n2)c1	1.02
COc1ccc(NC2c3ccccc3C(=O)N2Cc2ccccc2)cc1Cl (stereo not given)	0.995
c1ccc2c(-c3nc(-c4ccncc4)no3)cc(-c3ccncc3)nc2c1	1.06
COc1cccc(CNC(=O)CCNS(=O)(=O)c2ccc(Cl)cc2)c1	1.12
COc1ccc(CN2C(=O)c3cccnc3C2O)cc1 (stereo not given)	0.0103*
Cc1nn(-c2ccccc2)c(Cl)c1C(=O)Nc1ccc(C)c2cccnc12	0.961
O=C(NCc1cccnc1)C1CCN(S(=O)(=O)c2ccccc2)CC1	1
Cc1ccccc1NCC(O)Cn1c(C)c(C)c2ccccc21 (stereo not given)	0.812
CC(C)n1cnc2cc(NCc3ccccn3)ccc21	0.227*
Cc1ccc(-c2csc(NC(=O)c3cccc(Oc4ccccc4)c3)n2)cc1	1.06
COc1ccc(-c2nc(-c3ccccc3)c(-c3ccc(F)cc3)[nH]2)c(OC)c1C	0.485*
COCC(=O)Nc1ccc2nc(N3CCC(C)CC3)cc(C)c2c1	1.01
O=C(NCc1ccc2c(c1)OCO2)c1cccc(NC2=NC3CS(=O)(=O)CC3S2)c1 (stereo not given)	0.981
Cc1ccc(C)c(-n2c(Cc3cc(=O)[nH]c(=O)[nH]3)nnc2SCC(=O)Nc2ccccc2)c1	1.05

High-throughput results from PubChem.
